Experimental data: PubChem BioAssay (EPA / NIEHS)
A structure can be active in one record and inactive in another. The source made the active and inactive calls. How the source made its calls: active means hit-call score of the fitted dose curve at least 0.9, where 1 is the maximum; inactive means score below 0.9.

What was measured:
[1] = read-out: Tissue Factor, F3 (gene 2152); test: BSK_CASM3C_TissueFactor: BioMAP Diversity Plus: CASM3C Assay for Tissue Factor Biomarker Activity (AID 2283052); conditions: primary human coronary artery smooth muscle cells; actives raise or lower the signal;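 further: cell surface tissue factor protein level read by ELISA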
[2] = read-out: Interferon-gamma inducible Protein 10 (IP10), CXCL10 (gene 3627); test: BSK_hDFCGF_IP10: BioMAP Diversity Plus: hDFCGF Assay for Interferon-gamma inducible Protein 10 (IP10) Biomarker Activity (AID 2283053); conditions: primary human foreskin fibroblasts; actives raise or lower the signal
Summary of the method: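 IP-10 levels, quantified by ELISA, are taken from human foreskin fibroblast cultures 24 h after chemical treatment, with DMSO serving as negative control and baseline for bidirectional analysis.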

[3] = read-out: Urokinase-type plasminogen activator receptor (uPAR), PLAUR (gene 5329); test: BSK_CASM3C_uPAR: BioMAP Diversity Plus: CASM3C Assay for Urokinase-type plasminogen activator receptor (uPAR) Biomarker Activity (AID 2283054); conditions: primary human coronary artery smooth muscle cells; actives raise or lower the signal;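 further: cell-surface uPAR protein level quantified by ELISA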
[4] = read-out: Vascular cell adhesion molecule 1 (VCAM1), VCAM1 (gene 7412); test: BSK_CASM3C_VCAM1: BioMAP Diversity Plus: CASM3C Assay for Vascular cell adhesion molecule 1 (VCAM1) Biomarker Activity (AID 2283055); conditions: primary human coronary artery smooth muscle cells; actives raise or lower the signal;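 further: VCAM-1 protein level quantified by ELISA on the cells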
[5] = read-out: Collagen III, COL3A1 (gene 1281); test: BSK_hDFCGF_CollagenIII: BioMAP Diversity Plus: hDFCGF Assay for Collagen III Biomarker Activity (AID 2283056); conditions: primary human foreskin fibroblasts; actives raise or lower the signal
Summary of the method: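 Human foreskin primary fibroblasts were exposed to test chemicals for 24 h, after which collagen III was quantified by ELISA. Activity was fitted bidirectionally against DMSO as negative control and baseline.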

[6] = read-out: Epidermal growth factor receptor (EGFR), EGFR (gene 1956); test: BSK_hDFCGF_EGFR: BioMAP Diversity Plus: hDFCGF Assay for Epidermal growth factor receptor (EGFR) Biomarker Activity (AID 2283057); conditions: primary human foreskin fibroblasts; actives raise or lower the signal
Summary of the method: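 Measured by ELISA: EGFR levels on primary human foreskin fibroblasts 24 h after chemical treatment, analysed relative to DMSO with bidirectional fitting.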

[7] = read-out: Interleukin-8 (IL8), CXCL8 (gene 3576); test: BSK_hDFCGF_IL8: BioMAP Diversity Plus: hDFCGF Assay for Interleukin-8 (IL8) Biomarker Activity (AID 2283058); conditions: primary human foreskin fibroblasts; actives raise or lower the signal
Summary of the method: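 hDFCGF human dermal fibroblasts; 24 h chemical exposure; IL-8 by ELISA; bidirectional curve fit vs DMSO baseline; gain or loss of signal scored.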

[8] = BSK_hDFCGF_Proliferation: Cell Proliferation Assessment in the BioMAP Diversity Plus: hDFCGF Assay (AID 2283059); conditions: primary human foreskin fibroblasts;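 further: curves fitted for both rise and fall of signal versus DMSO baseline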
Summary of the method: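 Total protein read at 560 nm after 0.1% SRB staining of TCA-fixed human skin fibroblasts, […]. Activity is fitted in both directions relative to DMSO as baseline.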

[9] = read-out: Macrophage colony-stimulating factor (MCSF), CSF1 (gene 1435); test: BSK_hDFCGF_MCSF: BioMAP Diversity Plus: hDFCGF Assay for Macrophage colony-stimulating factor (MCSF) Biomarker Activity (AID 2283060); conditions: primary human foreskin fibroblasts; actives raise or lower the signal
Summary of the method: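 Human foreskin primary fibroblasts were treated with test chemical for 24 h, and M-CSF was then measured by ELISA. Data were fitted bidirectionally against DMSO as the negative control and activity baseline.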

[10] = BSK_hDFCGF_SRB: Viability Assessment in the BioMAP Diversity Plus: hDFCGF Assay (AID 2283061); conditions: primary human foreskin fibroblasts;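 further: cells exposed to compound for 24 h before the read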
Summary of the method: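 Human foreskin primary fibroblasts were treated with compound and assessed 24 h after dosing. Total protein was measured by sulforhodamine B staining (0.1% SRB after 10% TCA fixation, 560 nm read) as a cytotoxicity marker, with bidirectional fitting against DMSO baseline.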

[11] = read-out: TIMP metallopeptidase inhibitor 1 (TIMP1), TIMP1 (gene 7076); test: BSK_hDFCGF_TIMP1: BioMAP Diversity Plus: hDFCGF Assay for TIMP metallopeptidase inhibitor 1 (TIMP1) Biomarker Activity (AID 2283062); conditions: primary human foreskin fibroblasts; actives raise or lower the signal
Summary of the method: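 Primary human foreskin fibroblasts in the hDFCGF system were dosed with compound for 24 h, then TIMP-1 was measured by ELISA. Activity was fitted bidirectionally relative to DMSO control; parallel SRB staining assessed cytotoxicity.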

[12] = read-out: Monokine induced gamma interferon (MIG), CXCL9 (gene 4283); test: BSK_hDFCGF_MIG: BioMAP Diversity Plus: hDFCGF Assay for Monokine induced gamma interferon (MIG) Biomarker Activity (AID 2283063); conditions: primary human foreskin fibroblasts; actives raise or lower the signal
Summary of the method: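 ELISA read-out of MIG from primary human dermal fibroblasts 24 h post-dosing. Gain or loss of signal fitted bidirectionally, DMSO as baseline.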

[13] = read-out: Matrix Metallopeptidase 1 (MMP1), MMP1 (gene 4312); test: BSK_hDFCGF_MMP1: BioMAP Diversity Plus: hDFCGF Assay for Matrix Metallopeptidase 1 (MMP1) Biomarker Activity (AID 2283064); conditions: primary human foreskin fibroblasts; actives raise or lower the signal
Summary of the method: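 hDFCGF primary fibroblasts (human foreskin); chemical added; 24 h; MMP1 by ELISA; bidirectional fit vs DMSO.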

[14] = read-out: Vascular cell adhesion molecule 1 (VCAM1), VCAM1 (gene 7412); test: BSK_hDFCGF_VCAM1: BioMAP Diversity Plus: hDFCGF Assay for Vascular cell adhesion molecule 1 (VCAM1) Biomarker Activity (AID 2283065); conditions: primary human foreskin fibroblasts; actives raise or lower the signal
Summary of the method: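 Primary human foreskin fibroblasts (hDFCGF system) were dosed with chemical and VCAM-1 was measured by ELISA 24 h later. Bidirectional curve fitting used DMSO as negative control and activity baseline.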

[15] = read-out: Plasminogen activator inhibitor-1 (PAI1), SERPINE1 (gene 5054); test: BSK_hDFCGF_PAI1: BioMAP Diversity Plus: hDFCGF Assay for Plasminogen activator inhibitor-1 (PAI1) Biomarker Activity (AID 2283066); conditions: primary human foreskin fibroblasts; actives raise or lower the signal
Summary of the method: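 PAI-1 levels, determined by ELISA, served as the endpoint in human foreskin fibroblast cultures exposed to compound for 24 h, with DMSO as baseline.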

[16] = read-out: Intercellular Adhesion Molecule 1 (ICAM1), ICAM1 (gene 3383); test: BSK_KF3CT_ICAM1: BioMAP Diversity Plus: KF3CT Assay for Intercellular Adhesion Molecule 1 (ICAM1) Biomarker Activity (AID 2283067); conditions: primary human keratinocytes with fibroblasts; actives raise or lower the signal
Summary of the method: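 Human keratinocyte plus foreskin fibroblast primary co-culture was exposed to chemical for 24 h. ICAM-1 was then quantified by ELISA, and the data were fit bidirectionally against DMSO as the negative control and baseline.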

[17] = read-out: Interferon-gamma inducible Protein 10 (IP10), CXCL10 (gene 3627); test: BSK_KF3CT_IP10: BioMAP Diversity Plus: KF3CT Assay for Interferon-gamma inducible Protein 10 (IP10) Biomarker Activity (AID 2283068); conditions: primary human keratinocytes with fibroblasts; actives raise or lower the signal
Summary of the method: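 Human keratinocyte plus foreskin fibroblast primary co-culture exposed to test chemical for 24 h; IP-10 measured by ELISA. Concentration-response fitted bidirectionally against DMSO control as baseline.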

[18] = BSK_KF3CT_SRB: Viability Assessment in the BioMAP Diversity Plus: KF3CT Assay (AID 2283069); conditions: primary human keratinocytes with fibroblasts;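 further: fitted for both signal gain and loss against DMSO baseline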
Summary of the method: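 Keratinocytes co-cultured with foreskin fibroblasts (human primary); chemical added, 24 h; fix 10% TCA, stain 0.1% SRB, A560. Bidirectional fit vs DMSO.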

[19] = read-out: Interleukin-1 alpha (IL1a), IL1A (gene 3552); test: BSK_KF3CT_IL1a: BioMAP Diversity Plus: KF3CT Assay for Interleukin-1 alpha (IL1a) Biomarker Activity (AID 2283070); conditions: primary human keratinocytes with fibroblasts; actives raise or lower the signal
Summary of the method: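 Chemicals were dosed onto co-cultured human keratinocytes and foreskin fibroblasts, IL-1a was quantified by ELISA at 24 h, and activity was fitted in both directions relative to DMSO controls.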

[20] = read-out: TIMP metallopeptidase inhibitor 2 (TIMP2), TIMP2 (gene 7077); test: BSK_KF3CT_TIMP2: BioMAP Diversity Plus: KF3CT Assay for TIMP metallopeptidase inhibitor 2 (TIMP2) Biomarker Activity (AID 2283071); conditions: primary human keratinocytes with fibroblasts; actives raise or lower the signal
Summary of the method: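 Keratinocyte–fibroblast co-culture, 24 h exposure; TIMP-2 ELISA, DMSO-normalised bidirectional fit. Parallel SRB (0.1%, TCA-fixed, 560 nm) total-protein staining gauges cytotoxicity.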

Measured: AC50

O=C(O)C(F)(OC(F)(F)C(F)(OC(F)(F)C(F)(F)C(F)(F)F)C(F)(F)F)C(F)(F)F (configuration not stated)
inactive: all assays above

CCO[Si](CCC(F)(F)C(F)(F)C(F)(F)C(F)(F)C(F)(F)C(F)(F)F)(OCC)OCC
active: [1] 1.58 µM
inactive: [1] | [2] | [3] | [4] | [5] | [6] | [7] | [8] | [9] | [10] | [12] | [13] | [14] | [15] | [16] | [17] | [18] | [19] | [20]

FC(F)(F)C(F)(F)CNCC(F)(F)C(F)(F)F
inactive: [1] | [2] | [3] | [4] | [5] | [6] | [7] | [8] | [9] | [10] | [11] | [12] | [13] | [14] | [15] | [16] | [17] | [18] | [19] | [20]
active: [6] 7.57 µM

FC(F)(F)C(F)(F)C(F)(F)C(F)(F)C(F)(F)C(F)(F)CCS
not listed: [11] | [18]
inactive: all other assays above

O=C(O)C(F)(F)C(F)(F)C(F)(F)C(F)(F)F
not listed: [18]
inactive: all other assays above

CCc1c(Br)c(Br)c(Br)c(Br)c1Br
active: [1] 4.48 µM
not listed: [11] | [18]
inactive: all other assays above

O=S(=O)(O)C(F)(F)C(F)(F)C(F)(F)C(F)(F)C(F)(F)C(F)(F)C(F)(F)F
not listed: [11] | [18]
inactive: all other assays above

OCC(F)(F)C(F)(F)C(F)(F)C(F)(F)C(F)(F)C(F)F
not listed: [18]
inactive: all other assays above

CCCCCCCCC(F)(F)C(F)(F)C(F)(F)C(F)(F)C(F)(F)C(F)(F)F
not listed: [18]
inactive: all other assays above
